# This is part of a sample that, as a whole, favours compounds with a hit. Of some 79,000 tested, about 15% had one in any assay. A number with no mark means an inactive call. Active and inactive are the calls of the source. Cut-off read from the data, not from the text of the source: active = growth inhibition above about 70%; inactive = the rest.
# Key:
# [1] = NCI Yeast Anticancer Drug Screen. Data for the mlh1 strain (AID 171);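 note: 0% = growth of vehicle-treated control cultures of the same strain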; details: S. cerevisiae mlh1 strain growth inhibition, stronger effect = higher value
# Outline: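 A yeast strain with a defined genetic lesion serves as the test organism. Cultures receive compound or vehicle, and growth is measured.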
# [2] = NCI Yeast Anticancer Drug Screen. Data for the sgs1 strain (AID 173);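 note: 0% = growth of vehicle-only control cultures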; details: S. cerevisiae sgs1 mutant, stronger effect = higher value
# Outline: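 A genetically defined yeast mutant is incubated with the test compound, and its growth is compared to that of the same strain given vehicle.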
# [3] = NCI Yeast Anticancer Drug Screen. Data for the mlh1 rad18 strain (AID 175); details: S. cerevisiae mlh1 rad18 strain growth inhibition, stronger effect = higher value
# Outline: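 Steps: expose repair-defective yeast to compound; measure growth; express inhibition against vehicle-treated controls.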
# [4] = NCI Yeast Anticancer Drug Screen. Data for the rad18 strain (AID 177); details: S. cerevisiae rad18 mutant growth inhibition, stronger effect = higher value
# Outline: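 Measured value is growth inhibition of a yeast strain bearing a DNA repair alteration, referenced to vehicle-treated cells.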
# [5] = NCI Yeast Anticancer Drug Screen. Data for the rad52 strain (AID 147);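 note: 0% = growth of vehicle-treated control cultures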; details: S. cerevisiae rad52 mutant growth inhibition, stronger effect = higher value
# Outline: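 Here a repair-compromised yeast strain receives each compound; its growth is then quantified and normalised to vehicle-only controls.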
# [6] = NCI Yeast Anticancer Drug Screen. Data for the wt1 strain (AID 149);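 note: 0% = growth of vehicle-treated wt1 cultures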; details: S. cerevisiae wt1 strain (SPY 50644) growth inhibition, stronger effect = higher value
# Outline: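 Growth inhibition read against vehicle controls after compound exposure of the wt1 yeast strain.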
# [7] = NCI Yeast Anticancer Drug Screen. Data for the rad50EPP+ strain (AID 151);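 note: 0% = growth of vehicle-treated control cultures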; details: S. cerevisiae rad50 mutant strain, stronger effect = higher value
# Outline: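 Read-out is yeast growth inhibition relative to vehicle; cells used were the rad50EPP+ strain.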
# [8] = NCI Yeast Anticancer Drug Screen. Data for the rad50 strain (AID 155);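 note: 0% = growth of vehicle-only cultures of the same strain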; details: S. cerevisiae rad50 strain growth inhibition, stronger effect = higher value
# Outline: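 Readout: growth inhibition relative to vehicle-treated cultures. Compound exposure was carried out in a genetically defined yeast strain deficient in DNA damage repair.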
# [9] = NCI Yeast Anticancer Drug Screen. Data for the mec2-1 strain (AID 157); details: S. cerevisiae mec2-1 strain, stronger effect = higher value
# Outline: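 Using mec2-1 yeast: add compound, measure growth, express inhibition versus vehicle-treated cultures.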
# [10] = NCI Yeast Anticancer Drug Screen. Data for the rad14 strain (AID 159);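 note: 0% = growth of vehicle-treated control cultures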; details: S. cerevisiae rad14 strain growth inhibition, stronger effect = higher value
# Outline: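 Growth inhibition vs vehicle controls; genetically altered yeast strain (DNA damage repair defect) treated with test compounds.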
# [11] = NCI Yeast Anticancer Drug Screen. Data for the sgs1 mgt1 strain (AID 161);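 note: 0% = growth of cultures given vehicle only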; details: S. cerevisiae sgs1 mgt1 strain, stronger effect = higher value
# Outline: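 Yeast cells carrying a defined DNA-repair defect were exposed to test compounds. Growth inhibition was measured relative to vehicle-treated controls.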
# [12] = NCI Yeast Anticancer Drug Screen. Data for the CLN2oe strain (AID 163);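 note: 0% = growth of vehicle-only control cultures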; details: S. cerevisiae CLN2oe strain, stronger effect = higher value
# Outline: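 Whole-cell yeast growth assay. A strain engineered for altered cell-cycle control received compound, and inhibition relative to vehicle-treated cultures was recorded.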
# [13] = NCI Yeast Anticancer Drug Screen. Data for the cln2 rad14 strain (AID 165);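 note: 0% = growth equal to vehicle treated cultures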; details: S. cerevisiae cln2 rad14 strain, stronger effect = higher value
# Outline: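 Yeast strain cln2 rad14, bearing defects in cell cycle control and DNA repair, serves as the test system; values reflect growth inhibition compared with vehicle.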
# [14] = NCI Yeast Anticancer Drug Screen. Data for the bub3 strain (AID 167); details: S. cerevisiae bub3 mutant strain, stronger effect = higher value
# Outline: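 Readout: yeast growth inhibition, expressed relative to vehicle-only wells. The test organism is a mutant strain from a panel with lesions in DNA repair or checkpoint genes.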
# [15] = NCI Yeast Anticancer Drug Screen. Data for the wt2 strain (AID 169);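 note: 0% = growth of vehicle-treated yeast cultures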; details: S. cerevisiae wt2 strain growth inhibition, stronger effect = higher value
# Outline: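 Treated yeast vs. vehicle-treated yeast: growth inhibition determined.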
# [16] = at 5.0 µM (retest, dose inferred, filed as 0.5)
# [17] = at 50.0 µM (retest, dose inferred, filed as 5.0)
smiles,measurement,setting,value
CCCCC1=NNC(=O)C1,growth inhibition,[1]; at 1.2 µM,-11%
same,growth inhibition,[1]; at 3.7 µM,1%
same,growth inhibition,[1]; at 11.0 µM,-7%
same,growth inhibition,[1]; at 33.0 µM,-10%
same,growth inhibition,[1]; at 100.0 µM,-18%
same,growth inhibition,[2]; at 1.2 µM,10%
same,growth inhibition,[2]; at 3.7 µM,12%
same,growth inhibition,[2]; at 11.0 µM,0%
same,growth inhibition,[2]; at 33.0 µM,-22%
same,growth inhibition,[2]; at 100.0 µM,5%
same,growth inhibition,[3]; [16],53%
same,growth inhibition,[3]; [17],69%
same,growth inhibition,[3]; at 50.0 µM,-34.6%
same,growth inhibition,[4]; at 1.2 µM,-10%
same,growth inhibition,[4]; at 3.7 µM,1%
same,growth inhibition,[4]; at 11.0 µM,0%
same,growth inhibition,[4]; at 33.0 µM,1%
same,growth inhibition,[4]; at 100.0 µM,24%
CCC(NC(C)c1ccccc1)C(=O)c1ccc(OCc2ccccc2)c(OCc2ccccc2)c1 (centres undefined),growth inhibition,[5]; at 1.2 µM,0%
same,growth inhibition,[5]; at 3.7 µM,7%
same,growth inhibition,[5]; at 11.0 µM,0%
same,growth inhibition,[5]; at 33.0 µM,6%
same,growth inhibition,[5]; at 100.0 µM,-18%
same,growth inhibition,[6]; at 1.2 µM,22%
same,growth inhibition,[6]; at 3.7 µM,18%
same,growth inhibition,[6]; at 11.0 µM,6%
same,growth inhibition,[6]; at 33.0 µM,2%
same,growth inhibition,[6]; at 100.0 µM,-15%
same,growth inhibition,[7]; at 1.2 µM,8%
same,growth inhibition,[7]; at 3.7 µM,7%
same,growth inhibition,[7]; at 11.0 µM,10%
same,growth inhibition,[7]; at 33.0 µM,24%
same,growth inhibition,[7]; at 100.0 µM,43%
same,growth inhibition,[8]; at 1.2 µM,-8%
same,growth inhibition,[8]; at 3.7 µM,9%
same,growth inhibition,[8]; [16],11%
same,growth inhibition,[8]; at 11.0 µM,22%
same,growth inhibition,[8]; at 33.0 µM,14%
same,growth inhibition,[8]; [17],38%
same,growth inhibition,[8]; at 50.0 µM,-12.7%
same,growth inhibition,[8]; at 100.0 µM,1%
same,growth inhibition,[9]; at 1.2 µM,39%
same,growth inhibition,[9]; at 3.7 µM,23%
same,growth inhibition,[9]; [16],9%
same,growth inhibition,[9]; at 11.0 µM,35%
same,growth inhibition,[9]; at 33.0 µM,31%
same,growth inhibition,[9]; [17],97% (active)
same,growth inhibition,[9]; at 50.0 µM,15.3%
same,growth inhibition,[9]; at 100.0 µM,30%
same,growth inhibition,[10]; at 1.2 µM,-1%
same,growth inhibition,[10]; at 3.7 µM,3%
same,growth inhibition,[10]; at 11.0 µM,3%
same,growth inhibition,[10]; at 33.0 µM,3%
same,growth inhibition,[10]; at 100.0 µM,-12%
same,growth inhibition,[11]; [16],-21%
same,growth inhibition,[11]; [17],15%
same,growth inhibition,[11]; at 50.0 µM,28.2%
same,growth inhibition,[12]; at 1.2 µM,-4%
same,growth inhibition,[12]; at 3.7 µM,-3%
same,growth inhibition,[12]; at 11.0 µM,-14%
same,growth inhibition,[12]; at 33.0 µM,-16%
same,growth inhibition,[12]; at 100.0 µM,-29%
same,growth inhibition,[13]; [16],-9%
same,growth inhibition,[13]; [17],30%
same,growth inhibition,[13]; at 50.0 µM,0.35%
same,growth inhibition,[14]; at 1.2 µM,-47%
same,growth inhibition,[14]; at 3.7 µM,-38%
same,growth inhibition,[14]; [16],-7%
same,growth inhibition,[14]; at 11.0 µM,-48%
same,growth inhibition,[14]; at 33.0 µM,-67%
same,growth inhibition,[14]; [17],1%
same,growth inhibition,[14]; at 50.0 µM,22.8%
same,growth inhibition,[14]; at 100.0 µM,-81%
same,growth inhibition,[15]; at 1.2 µM,-12%
same,growth inhibition,[15]; at 3.7 µM,-12%
same,growth inhibition,[15]; at 11.0 µM,-13%
same,growth inhibition,[15]; at 33.0 µM,-7%
same,growth inhibition,[15]; at 100.0 µM,-6%
same,growth inhibition,[1]; at 1.2 µM,5%
same,growth inhibition,[1]; at 3.7 µM,-6%
same,growth inhibition,[1]; at 11.0 µM,3%
same,growth inhibition,[1]; at 33.0 µM,0%
same,growth inhibition,[1]; at 100.0 µM,-3%
same,growth inhibition,[2]; at 1.2 µM,8%
same,growth inhibition,[2]; at 3.7 µM,18%
same,growth inhibition,[2]; at 11.0 µM,11%
same,growth inhibition,[2]; at 33.0 µM,42%
same,growth inhibition,[2]; at 100.0 µM,19%
same,growth inhibition,[3]; [16],14%
same,growth inhibition,[3]; [17],96% (active)
same,growth inhibition,[3]; at 50.0 µM,-4.9%
same,growth inhibition,[4]; at 1.2 µM,-13%
same,growth inhibition,[4]; at 3.7 µM,-4%
same,growth inhibition,[4]; at 11.0 µM,-26%
same,growth inhibition,[4]; at 33.0 µM,-27%
same,growth inhibition,[4]; at 100.0 µM,-30%
O=C(O)c1[nH]c(=O)c2ccccc2c1Nc1ccccc1,growth inhibition,[5]; at 1.2 µM,-2%
same,growth inhibition,[5]; at 3.7 µM,-1%
same,growth inhibition,[5]; at 11.0 µM,2%
same,growth inhibition,[5]; at 33.0 µM,4%
same,growth inhibition,[5]; at 100.0 µM,3%
same,growth inhibition,[6]; at 1.2 µM,-1%
same,growth inhibition,[6]; at 3.7 µM,-2%
same,growth inhibition,[6]; at 11.0 µM,-2%
same,growth inhibition,[6]; at 33.0 µM,-1%
same,growth inhibition,[6]; at 100.0 µM,1%
same,growth inhibition,[7]; at 1.2 µM,-3%
same,growth inhibition,[7]; at 3.7 µM,-2%
same,growth inhibition,[7]; at 11.0 µM,0%
same,growth inhibition,[7]; at 33.0 µM,-1%
same,growth inhibition,[7]; at 100.0 µM,6%
same,growth inhibition,[8]; at 1.2 µM,-3%
same,growth inhibition,[8]; at 3.7 µM,-1%
same,growth inhibition,[8]; [16],-6%
same,growth inhibition,[8]; at 11.0 µM,1%
same,growth inhibition,[8]; at 33.0 µM,4%
same,growth inhibition,[8]; [17],-11%
same,growth inhibition,[8]; at 50.0 µM,-0.85%
same,growth inhibition,[8]; at 100.0 µM,0%
same,growth inhibition,[9]; at 1.2 µM,-3%
same,growth inhibition,[9]; at 3.7 µM,-3%
same,growth inhibition,[9]; [16],-13%
same,growth inhibition,[9]; at 11.0 µM,-2%
same,growth inhibition,[9]; at 33.0 µM,1%
same,growth inhibition,[9]; [17],-24%
same,growth inhibition,[9]; at 50.0 µM,-1.2%
same,growth inhibition,[9]; at 100.0 µM,3%
same,growth inhibition,[10]; at 1.2 µM,-3%
same,growth inhibition,[10]; at 3.7 µM,-3%
same,growth inhibition,[10]; at 11.0 µM,1%
same,growth inhibition,[10]; at 33.0 µM,1%
same,growth inhibition,[10]; at 100.0 µM,2%
same,growth inhibition,[11]; [16],0%
same,growth inhibition,[11]; [17],5%
same,growth inhibition,[11]; at 50.0 µM,10.3%
same,growth inhibition,[12]; at 1.2 µM,-3%
same,growth inhibition,[12]; at 3.7 µM,1%
same,growth inhibition,[12]; at 11.0 µM,-2%
same,growth inhibition,[12]; at 33.0 µM,-1%
same,growth inhibition,[12]; at 100.0 µM,1%
same,growth inhibition,[13]; [16],-23%
same,growth inhibition,[13]; [17],41%
same,growth inhibition,[13]; at 50.0 µM,-10.4%
same,growth inhibition,[14]; at 1.2 µM,-2%
same,growth inhibition,[14]; at 3.7 µM,-2%
same,growth inhibition,[14]; [16],-4%
same,growth inhibition,[14]; at 11.0 µM,-3%
same,growth inhibition,[14]; at 33.0 µM,-3%
same,growth inhibition,[14]; [17],-11%
same,growth inhibition,[14]; at 50.0 µM,-6.6%
same,growth inhibition,[14]; at 100.0 µM,-2%
same,growth inhibition,[15]; at 1.2 µM,-3%
same,growth inhibition,[15]; at 3.7 µM,-3%
same,growth inhibition,[15]; at 11.0 µM,-2%
same,growth inhibition,[15]; at 33.0 µM,-4%
same,growth inhibition,[15]; at 100.0 µM,0%
same,growth inhibition,[1]; at 1.2 µM,-2%
same,growth inhibition,[1]; at 3.7 µM,0%
same,growth inhibition,[1]; at 11.0 µM,0%
same,growth inhibition,[1]; at 33.0 µM,1%
same,growth inhibition,[1]; at 100.0 µM,4%
same,growth inhibition,[2]; at 1.2 µM,-7%
same,growth inhibition,[2]; at 3.7 µM,-3%
same,growth inhibition,[2]; at 11.0 µM,1%
same,growth inhibition,[2]; at 33.0 µM,1%
same,growth inhibition,[2]; at 100.0 µM,2%
same,growth inhibition,[3]; [16],-14%
same,growth inhibition,[3]; [17],-8%
same,growth inhibition,[3]; at 50.0 µM,7.5%
same,growth inhibition,[4]; at 1.2 µM,-2%
same,growth inhibition,[4]; at 3.7 µM,-1%
same,growth inhibition,[4]; at 11.0 µM,0%
same,growth inhibition,[4]; at 33.0 µM,0%
same,growth inhibition,[4]; at 100.0 µM,6%

# Source: PubChem BioAssay (NCI)
